From PMC5540273 (PLoS ONE, 2017)
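Also: KINOMEscan kinase panel screen.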

What follows are molecules tested on EPHA5. Settings: concentration: 1 μM, replicates: in singlicate; n = 1.
In the case of `O=C(Nc1n[nH]c2nc(-c3cccc(O)c3)ccc12)C1CC1` [SB-711805], the “%Inh” value was 0%.
`CN(c1ccc(NC(=O)Nc2cccc(Cl)c2)cc1)c1ccnc(N)n1.Cl` [GW830707] was tested, and the “%Inh” value was 33%.
With `CC(=O)Nc1cn2nc(Oc3cccc(NC(=O)c4cccc(C(F)(F)F)c4)c3)ccc2n1` the “%Inh” value was 96.2%.
`COc1ccc(C)c(Nc2ccnc(Nc3ccc(-c4cnc[nH]4)cc3)n2)c1.Cl` [GW784041] was tested, and the “%Inh” value was 4%.
In the case of `Cl.Cl.NC(CNC(=O)c1cc(Br)c(-c2ccnc3[nH]ccc23)s1)c1ccccc1` (stereo not drawn) [GSK1322949], the “%Inh” value was 0%.

Each molecule was assayed on EPHA6. Settings: concentration: 1 μM, replicates: in singlicate; n = 1.
In the case of `Nc1ncc(-c2ccc3nccc(-c4ccncc4)c3c2)cc1S(=O)(=O)N1CCCCC1` [GSK1693850], the “%Inh” value was 0%.
For `COc1cccc(CC(=O)N2CCc3cc(-c4cn(C)c5ncnc(N)c45)ccc32)c1` [GSK2608899], the “%Inh” value was 10%.
In the case of `CC(C)NCC(Cc1ccccc1)NC(=O)c1cc(Br)c(-c2ccnc3[nH]ccc23)s1.Cl.Cl` (stereo not drawn) [GSK1383281], the “%Inh” value was 0%.
In the case of `Nc1ncc(-c2cn[nH]c2)c2scc(-c3ccc4c(c3)CCN4C(=O)Cc3ccccc3)c12` [GSK2593067], the “%Inh” value was 12%.
With `Cc1cccc(Nc2nc(NCCN)ncc2C(N)=O)c1` [GSK1292139] the “%Inh” value was 0%.
With `CC(C)c1nc(-c2cccc(NS(=O)(=O)c3c(F)cccc3F)c2)c(-c2ccnc(Nc3ccc(N4CCOCC4)nc3)n2)s1.Cl` [GSK1723980] the “%Inh” value was 77%.
`Cc1ccc(-c2ccc3occ(-c4ccc(S(C)=O)cc4)c3c2)nn1` (stereo not drawn) was tested, and the “%Inh” value was 21%.
`COc1ccc(C2=C(Nc3cccc(O)c3)C(=O)NC2=O)cc1` [SB-390766] was tested, and the “%Inh” value was 0%.
With `COc1ccc(NC(=O)c2ccoc2)cc1-c1ccc(C(=O)NCC2CC2)cc1` [GW810437] the “%Inh” value was 0%.
For `Cc1nn2c(=O)cc(N3CCO[C@H](C)C3)nc2n1Cc1cccc(Cl)c1Cl` [GSK2373693], the “%Inh” value was 0%.
For `Cl.O=C(Nc1ccc(Oc2ccc3[nH]c(NC(=O)c4ccco4)nc3c2)cc1)Nc1cc(C(F)(F)F)ccc1F` [GW683134], the “%Inh” value was 96.4%.
`O=C(O)C(F)(F)F.O=c1[nH]ccc2nc(N[C@@H]3CCNC3)nc(Nc3ccc4c(c3)S(=O)(=O)CC4)c12` [GSK2181306] was tested, and the “%Inh” value was 16%.
With `O=C(Nc1n[nH]c2cc(-c3cccs3)ccc12)C1CC1` [SB-731284] the “%Inh” value was 0%.
In the case of `CNc1nccc(-c2ccc3c(N)n[nH]c3c2)n1` [GSK2206003], the “%Inh” value was 0%.
For `COc1cccc(NC(=O)NCCNc2ccnc(Nc3ccc(F)cc3)n2)c1` [GSK1379879], the “%Inh” value was 0%.
In the case of `CN(c1ccc2c(c1)nc(NCc1ccccc1)n2C)c1ccnc(Nc2ccc(CS(C)(=O)=O)cc2)n1.Cl` [GW811603], the “%Inh” value was 0%.
In the case of `Cc1ccc(O)cc1Nc1ccnc2cc(-c3ccc(CN4CCCCC4)o3)ccc12` [GW557777], the “%Inh” value was 90%.
In the case of `Cc1cccc(Nc2nc(N[C@H]3CCCC[C@H]3N)ncc2C(N)=O)c1.Cl` [GSK986310], the “%Inh” value was 6%.
With `c1ccc(Oc2ccc(Nc3ccnc4cc(-c5ccc(CN6CCCCC6)o5)ccc34)cc2)nc1` [GW567143] the “%Inh” value was 0%.
In the case of `CC(C)c1nc(-c2ccc(F)c(NS(=O)(=O)c3c(F)cccc3F)c2)c(-c2ccnc(Nc3ccc(N4CCOCC4)nc3)n2)s1` [GSK1804250], the “%Inh” value was 50%.
With `CCNc1nccc(-c2c(-c3ccc(F)cc3)ncn2C2CCN(C)CC2)n1` the “%Inh” value was 0%.
In the case of `Fc1cc(Cl)ccc1Nc1ccnc2cc(-c3ccc(CN4CCSCC4)o3)ccc12` [GW560106], the “%Inh” value was 52%.
In the case of `NCCC(NC(=O)c1cc(Br)c(-c2ccnc3[nH]ccc23)s1)c1ccccc1.O=C(O)C(F)(F)F.O=C(O)C(F)(F)F` (stereo not drawn) [GSK1307810], the “%Inh” value was 0%.
In the case of `Cc1ccc(NC(=O)c2ccc(Cl)c(Cl)c2)cc1-c1ccc(C(=O)Nc2ccncc2)cc1` [GSK1398460], the “%Inh” value was 18%.
For `O=C(O)C(F)(F)F.O=c1[nH]ccc2nc(N[C@@H]3CCNC3)nc(Nc3cc(Cl)cc(Cl)c3)c12` [GSK2188764], the “%Inh” value was 0%.
With `Nc1ncnc2scc(-c3ccc(NC(=O)Cc4cc(F)ccc4F)cc3)c12.O=C(O)C(F)(F)F` [SB-731254-M] the “%Inh” value was 0%.
`Cc1ccc(NC(=O)c2ccnc(N3CCCCC3)c2)cc1-c1ccc(C(=O)NCC2CC2)cc1` [GW775610] was tested, and the “%Inh” value was 0%.
For `Fc1cc(Cl)ccc1Nc1ccnc2cc(-c3ccc(CN4CCOCC4)o3)ccc12` [GW560109], the “%Inh” value was 65%.
`CS(=O)(=O)c1cccc(CNc2nc(Nc3ccc4c(c3)CCC(=O)N4)ncc2C(F)(F)F)c1` was tested, and the “%Inh” value was 0%.
With `Cc1cc(-c2c(-c3ccc(F)cc3)ncn2CCCN2CCOCC2)nc(N)n1` [SB-222517] the “%Inh” value was 30%.
For `CN1CCN(Cc2ccc(NC(=O)Nc3ccc(N(C)c4ccnc(Nc5ccc(CS(C)(=O)=O)cc5)n4)cc3)cc2)CC1.Cl` [GW827654], the “%Inh” value was 2%.
With `COc1cccc(C2=C(Nc3cccc(O)c3)C(=O)NC2=O)c1` [SB-390771] the “%Inh” value was 24%.
In the case of `O=C(Nc1n[nH]c2nc(-c3cccc(O)c3)ccc12)C1CC1` [SB-711805], the “%Inh” value was 15%.
For `CN(c1ccc(NC(=O)Nc2cccc(Cl)c2)cc1)c1ccnc(N)n1.Cl` [GW830707], the “%Inh” value was 48%.
`CC(=O)Nc1cn2nc(Oc3cccc(NC(=O)c4cccc(C(F)(F)F)c4)c3)ccc2n1` was tested, and the “%Inh” value was 94.3%.
For `COc1ccc(C)c(Nc2ccnc(Nc3ccc(-c4cnc[nH]4)cc3)n2)c1.Cl` [GW784041], the “%Inh” value was 12%.
In the case of `Cl.Cl.NC(CNC(=O)c1cc(Br)c(-c2ccnc3[nH]ccc23)s1)c1ccccc1` (stereo not drawn) [GSK1322949], the “%Inh” value was 0%.
